Unmarked numbers belong to inactive results. How the calls were made is not given here.
Biological target: CD276, Q5ZPR3
Sequence (Q5ZPR3 whole entry): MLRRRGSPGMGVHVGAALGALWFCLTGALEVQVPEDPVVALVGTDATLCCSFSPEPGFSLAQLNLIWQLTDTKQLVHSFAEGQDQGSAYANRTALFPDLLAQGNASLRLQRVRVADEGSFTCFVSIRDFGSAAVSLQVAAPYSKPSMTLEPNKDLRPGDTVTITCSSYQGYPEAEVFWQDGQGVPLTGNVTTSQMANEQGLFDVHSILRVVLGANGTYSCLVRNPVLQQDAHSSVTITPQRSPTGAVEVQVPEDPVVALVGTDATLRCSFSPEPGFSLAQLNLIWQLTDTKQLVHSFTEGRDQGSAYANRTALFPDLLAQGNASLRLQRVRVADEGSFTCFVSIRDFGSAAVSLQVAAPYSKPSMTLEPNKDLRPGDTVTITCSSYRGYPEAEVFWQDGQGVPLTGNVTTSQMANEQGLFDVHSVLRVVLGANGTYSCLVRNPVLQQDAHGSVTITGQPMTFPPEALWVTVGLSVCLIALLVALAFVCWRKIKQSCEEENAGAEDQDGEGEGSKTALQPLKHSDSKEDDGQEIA

B1: design_487_778f5c6d-c470-43b8-8f82-464af6177e08_978_dldesign_0_cycle1_af2pred (protein)
chain: KSPTEQVAEYAAKVRAKAPKGEEIARLLFSYNAAYQADPAKGKEKEKELKALAKENPEAKEYVEAAVAAVKA
binding in a display sort: not found

B2: design_487_778f5c6d-c470-43b8-8f82-464af6177e08_718_dldesign_0_cycle1_af2pred (protein)
chain: MKKEEAIRALAAAAARAAKLAVDPRTAAVANKALEVVVSAMEEVEASEDEEEAVEIAEKALAEADKLLAEAAKAA
binding in a display sort: not found

B3: design_487_778f5c6d-c470-43b8-8f82-464af6177e08_1035_dldesign_0_cycle1_af2pred (protein)
chain: VEEIVERVNAALARATRAALAGGPEAAARTAELMRRAAEAVRLAREDPEAGKKIADEVEAEVDALLAAVA
binding in a display sort: not found

B4: design_487_778f5c6d-c470-43b8-8f82-464af6177e08_1277_dldesign_0_cycle1_af2pred (protein)
chain: EKEEAKKKAEELLKEIKKLAKEAAASDAETANKYLAKAVETAKELYELAKKIGEEGKELAKEANAALAAAAKAAMDKVQ
binding in a display sort: not found

B5: design_487_778f5c6d-c470-43b8-8f82-464af6177e08_1099_dldesign_0_cycle1_af2pred (protein)
chain: AAEEVAKKFAKAVLRIALKQIDENAADPELVKKIADNAVKLLNSLSDGAAVAKAEAEKIKAHAEATIAKAKAAKA
binding in a display sort: not found

B6: design_487_778f5c6d-c470-43b8-8f82-464af6177e08_1105_dldesign_0_cycle1_af2pred (protein)
chain: AAQLALARATLIAAADSLERLAAQAGPAYAPVAAEAAALRAAAEAGTLTADEANAALGRLLDQMEAISAEIR
binding in a display sort: not found

B7: design_487_778f5c6d-c470-43b8-8f82-464af6177e08_620_dldesign_0_cycle1_af2pred (protein)
chain: GAKSKALQKLFQQANELHKLAIAAKKPEAKKIYNEAAGTALDFAEKAQAGGDEEAEKLAKEAEKIAKEAKEKALAIE
binding in a display sort: not found

B8: design_487_778f5c6d-c470-43b8-8f82-464af6177e08_1075_dldesign_0_cycle1_af2pred (protein)
chain: AAAEEAKKLVKEAKALLKAAEATGNLALAQAALEKALEAIALGAEVNKERPLPVAVEAVRLAGRAYALVRQLTA
binding in a display sort: not found

B9: design_487_778f5c6d-c470-43b8-8f82-464af6177e08_1334_dldesign_0_cycle1_af2pred (protein)
chain: AGGYAVLAQNTLARARALAAQGPAALPEIEAQARILQQVAEAAAQAGDAEGAATAAANAEQARALAEEARRA
binding in a display sort: not found

B10: design_487_778f5c6d-c470-43b8-8f82-464af6177e08_901_dldesign_0_cycle1_af2pred (protein)
chain: DELEKKIKEELEKAKEYLKKGKELFEAGKYKEAAAEFEKAIEYASKAMELAAEAGPKYNKYGVEASKVANEAYKLRQQALAK
binding in a display sort: not found

B11: design_487_778f5c6d-c470-43b8-8f82-464af6177e08_1117_dldesign_0_cycle1_af2pred (protein)
chain: MNVEEAKAQIEALMNRARGYFMRGAALAGTPEGAALNAKGAALLAEAEALAKEAGPEAQKVFAELKAKMDAAVNAVAN
binding in a display sort: not found

B12: design_487_778f5c6d-c470-43b8-8f82-464af6177e08_749_dldesign_0_cycle1_af2pred (protein)
chain: GAEEALLAEARALLARAQGLLIEAAKQLKTDPAAAIKLAEEAKKLAEKAKELAKKLGRRGPGLQAMADAVIDSAKALKAQAEAAL
binding in a display sort: not found

B13: design_487_778f5c6d-c470-43b8-8f82-464af6177e08_920_dldesign_0_cycle1_af2pred (protein)
chain: ESVREAARKVKELAEALAAQAKAAGDEEAAKLAEEAAKLAEEAEKKAEEDPEEAKRLIVEALRLLNRAFALLVAAS
binding in a display sort: not found

B14: design_487_778f5c6d-c470-43b8-8f82-464af6177e08_1348_dldesign_0_cycle1_af2pred (protein)
chain: AEKKREEAKKLVEEAKKLAEKGDFEKAVEKLREAVALDPSVIGEALEAVKVIAEKNPAAAPAASLAIIRAAQEA
binding in a display sort: not found

B15: design_487_778f5c6d-c470-43b8-8f82-464af6177e08_816_dldesign_0_cycle1_af2pred (protein)
chain: GSMEELAKLRAEAEEKLAAAQAVVERPAETVTLEELNAALAQAVEAARLFQEVGDRELLAEAFRVAATLAARAVEVAA
binding in a display sort: not found

B16: design_487_778f5c6d-c470-43b8-8f82-464af6177e08_1130_dldesign_0_cycle1_af2pred (protein)
chain: MTTEETARQQRENVEQVGRVAGLPEQAAELARAMEERAIREGLSNEEIIAEASRLSAQINRQALAAAQAA
binding in a display sort: not found

B17: design_487_778f5c6d-c470-43b8-8f82-464af6177e08_1159_dldesign_0_cycle1_af2pred (protein)
chain: DTAAALAAAAAAAAALAKADPALAPAALAITQANLAAILDLAEETKAANPEVPAAVGETFNTAITTASTAYATALKLAQ
binding in a display sort: not found

B18: design_487_778f5c6d-c470-43b8-8f82-464af6177e08_1347_dldesign_0_cycle1_af2pred (protein)
chain: AAEAETQAALAQLQATMHELMRIAAQALALGDAELAQEALEAVVKGQEGLADPSIVKATAEEVSAARERLRARVEALRAA
binding in a display sort: not found

B19: design_487_778f5c6d-c470-43b8-8f82-464af6177e08_1129_dldesign_0_cycle1_af2pred (protein)
chain: AEELRERMKKSADGAIEVINDLTAYGIAHPEHAALARAALTGLGTNMIAAAAANPVSKELAEKLAAALTAATAAIDAA
binding in a display sort: not found

B20: design_487_778f5c6d-c470-43b8-8f82-464af6177e08_1381_dldesign_0_cycle1_af2pred (protein)
chain: MVEKAIEMVEKATKEAAARAPAKAEEIKKLGEKFKKEVEYLGKLNPESGLVMARGAVGALKDIADKEAKA
binding in a display sort: not found

Source: article PMC13494018
